Tg IFNy HTS – blocks Toxoplasma gondii growth in the presence of IFN-gamma. Toxoplasma gondii growth in IFN-gamma-treated host cells; stronger effect = lower value. activity change, negative = inhibition, % (test concentration not listed). hit rate 3.8% among 69,000; in the data active means activity change below about -70%, passing the limit was not always enough;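 further: host cells are HeLa cells infected with Toxoplasma gondii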
Numbers without * were called inactive; i = inactive; ! = not confirmed by another sample. The sample as a whole holds a higher share of hits than the screen did.

SMILES	Tg IFNy HTS
O=C(CCC1Nc2c3ccccc3nc(=S)n2C1=O)N1CCC(Cc2ccccc2)CC1 (configuration not stated)	12
CC(=O)Nc1ccc(C#CC2(NC(=O)CC3CC(C)(C)OC3=O)CCCCC2)cn1 (configuration not stated)	39
Cc1cccc(C(C(=O)N2CCCN(C(=O)C3CC3)CC2)N(C)C)c1 (configuration not stated)	-3
Cc1cc(C)n(-c2c(Cl)cc(C(F)(F)F)cc2Cl)n1	35
O=C1CCc2cc(S(=O)(=O)Nc3cccc4c3CCCC4)cc3c2N1CC3	-114*
FC(F)(F)c1cccc(-c2nnc(C3c4ccccc4Oc4ccccc43)o2)c1	-99*
CCCNC(=O)N(C)C[C@@H]1Oc2cc(C#C[C@H](C)O)ccc2S(=O)(=O)N([C@H](C)CO)C[C@H]1C	-70
COc1ccccc1C(=O)C1C(=O)NC23CCN(C)CC2C1c1cc(Cl)ccc1O3 (configuration not stated)	-87*
CN(Cc1cncnc1)Cc1cnc2n1CCN(C(=O)N(C)C)CC2	4
COc1cccc2cc(C(=O)Nc3ccc(CN4CCOCC4)cc3)c(=O)oc12	13
COC(=O)c1ccc(CNC(=O)CN2CCCC2c2c(C)noc2C)o1 (configuration not stated)	4
Cc1cccc(N2CC3(CCN(C(=O)c4cnc5ccccc5c4)C3)CC2=O)c1 (configuration not stated)	-63
COc1cccc(Cl)c1-c1ccc2nc(C(C)O)[nH]c2c1 (configuration not stated)	-12
CC(C)n1nc(-c2cc3cc(O)ccc3[nH]2)c2c(N)ncnc21	-65
Cc1cc2cc(NC(=O)CCC(=O)Nc3nnc(C)s3)cc(Cl)c2o1	13
Cn1ccnc1CN(CCCn1ccnc1)Cc1ccccc1F	-14
O=C(c1cccnc1)N1CCc2c([nH]c3ccccc23)C1c1ccc(Cl)cc1 (configuration not stated)	-114*
CC(C)(C)[S@](=O)N1Cc2cc(C(=O)NC3CCC3)nc(-c3cccc(Br)c3)c2[C@@H]1CCO	-75*
COc1ccc(-c2cc(N)nc(N)n2)cc1	16
Cc1noc(C)c1NC(=O)Nc1ccc2c(c1)C(=O)N([C@@H](C)CO)C[C@@H](C)[C@H](CN(C)S(=O)(=O)c1cccs1)OCCCC[C@@H](C)O2	i
Fc1ccc(C2CCNCC2COc2ccc3c(c2)OCO3)cc1 (configuration not stated)	-75*
Cc1[nH]c2c(F)cccc2c1CC(=O)N(C)CCc1noc(C(C)C)n1	-3
Cn1ccnc1-c1nccn1C1CCCC1	-4
CN(C)C(=O)N1CCC2(CC1)CC(CC(=O)Nc1cccnc1)c1ccccc1O2 (configuration not stated)	-113*
COCCCNC(=O)c1ccc(-c2nc(CN3CCc4ccccc43)c(C)o2)cc1	8
SMILES	Tg IFNy HTS
Cc1nc(-n2cnnc2)ccc1-c1ccc(C(N)=O)cc1	-1
COC(=O)[C@@]1(C)CCC[C@]2(C)c3ccc(O)c(C(C)C)c3CCC12 (some centres not stated)	-76*
O=C1CCC2(CCCO2)CCN1Cc1ccccc1-c1ccccc1 (configuration not stated)	1
CCN(CC)c1ncnc2c1cnn2CC(=O)NCc1ccc(F)c(Cl)c1	-28
Cc1nocc1C(=O)N1CCC2(CC1)C(=O)N(CC(C)C)CCN2C	11
CC(C)C[C@H](NC(=O)[C@H](CCc1ccccc1)NC(=O)CN1CCOCC1)C(=O)N[C@@H](Cc1ccccc1)C(=O)N[C@@H](CC(C)C)C(=O)[C@@]1(C)CO1	-63
COc1ccc(OC)c(NC(=O)N2CCC3(CC2)Nc2cc(F)ccc2-n2cccc23)c1	i
CC(=O)c1cccc(CN2CCCC(O)(CO)CC2)c1 (configuration not stated)	1
COCCN1CC(Nc2nc(CCN)nc3ccccc23)CC1=O (configuration not stated)	3
Cc1ccc(S(=O)(=O)Nc2cnc3ccccc3c2)cc1	-53
O=C(NCCc1csc(-c2ccc(Cl)cc2)n1)c1ccc(F)cc1	-60
Cc1ncc(-c2ccccn2)c(C2CCC(CNC(=O)c3scnc3C)CC2)n1 (configuration not stated)	8
O=C(c1ccc2c(c1)OCO2)N1CC[C@@H]2[C@H](CO)Nc3ccc(C#Cc4ccccc4)cc3[C@@H]21	-36
CCCCCC(CC)NC1=NCCCS1 (configuration not stated)	40
C[C@H](CO)N1C[C@H](C)[C@H](CN(C)C(=O)Nc2cccc(F)c2)Oc2cc(C#CC3(O)CCCC3)ccc2S1(=O)=O	-7
Cn1cc(N2C[C@@H]3CN(c4ccccn4)C[C@H]3C2=O)cn1	-87*
CC(=O)NCCc1csc(-c2cccc(F)c2)n1	102
COCCN1C(=O)CCC2C1CCN2C(=O)c1ccc2[nH]ccc2c1 (configuration not stated)	0
Cc1cc(C(F)(F)F)n2nc(C3CCCN(C(=O)c4cc5c(s4)CCCC5)C3)cc2n1 (configuration not stated)	-104*
COc1cccc2c1OCC(C(=O)N(Cc1nccn1C)C(C)C)C2 (configuration not stated)	0
C1CCc2[nH]nc(CNC3CSCCSC3)c2CC1	34
COc1ccc(C(=O)NCCc2csc(-c3ccc(Cl)cc3)n2)cc1	-58
Cc1ccc(C(=O)N2CCOCC2)cc1	-3
CCN1c2cc(C)ccc2-n2cccc2C12CCN(C(=O)Nc1ccc(Cl)cc1)CC2	252
Cc1ccc(C(=O)Nc2c(C(=O)NCc3cccnc3)[nH]c3ccc(C)cc23)cc1	12
SMILES	Tg IFNy HTS
Cc1noc(C)c1NC(=O)Nc1ccc2c(c1)C(=O)N([C@H](C)CO)C[C@@H](C)[C@H](CN(C)S(=O)(=O)c1cccs1)OCCCC[C@H](C)O2	442
Cc1ccc(Cl)cc1NC(=O)Cn1ncc2c(N3CCCC3)ncnc21	-13
O=C(c1ccc2c(c1)OCO2)N1CCc2c([nH]c3ccccc23)C1c1ccc(Cl)cc1 (configuration not stated)	-83*
CCC(=O)O[C@@]1(C(=O)CCl)[C@@H](C)C[C@H]2[C@@H]3C[C@H](F)C4=CC(=O)C=C[C@]4(C)[C@]3(F)[C@H](O)C[C@@]21C	3
C[C@H]1CN([C@@H](C)CO)C(=O)c2ccccc2-c2ccccc2CO[C@@H]1CN(C)C(=O)Nc1cccc(Cl)c1Cl	-43
Clc1cc(Cl)cc(N=c2ssnc2-c2ccccc2Cl)c1	-90*
O=C(Cn1ncc2c(N3CCN(c4ccccn4)CC3)ncnc21)Nc1ccc(F)c(Cl)c1	184
CC1=C(C(=O)N(C)Cc2ccc3nsnc3c2)C(C)NC(=O)N1 (configuration not stated)	-31
CCc1nnc(NC(=O)c2ccc(S(=O)(=O)NCC(C)C)cc2)s1	-75*
O=C(NCc1ccc(S(=O)(=O)NCCSCc2ccco2)s1)c1ccccc1	41
Cc1cnn(Cc2nc(-c3ccc(NC(=O)c4cccc(Cl)c4)cc3)oc2C)c1	53
O=C(c1ccco1)N1Cc2nccn2CC(COc2cccnc2)C1 (configuration not stated)	0
CCn1c(SCc2nc(-c3ccccc3)oc2C)nc(=O)c2c(C(=O)OC)cc(C3CC3)nc21	37
FC(F)(F)Oc1ccc(OCc2n[nH]c(=S)o2)cc1	-35
CN(C)c1cccc(C(=O)N2CCc3c([nH]c4ccccc34)C2c2ccc(F)cc2)c1 (configuration not stated)	-94*

Source: PubChem BioAssay (Broad Institute)
